# Measurements from PubChem BioAssay (NCI).
# About 83,000 compounds went through this panel and 20% of them were active in at least one assay; those are over-represented in the sample as a whole.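 Growth was measured after 48 h exposure to one concentration of compound in 96-well plates. Values under 10 count as active.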 A number with no mark means an inactive call. Active and inactive are the calls of the source.
# Test system: CCRF-CEM leukemia
# Test: NCI-60 one-dose screen, 48 h (100 = growth as untreated, 0 = no growth, -100 = all killed)
# Conditions: 10 µM unless noted
row,Structure (SMILES),growth
1,Cc1ccc2sc3c(NCCCNCCO)nc4ccccc4c3c(=O)c2c1,10.8%
2,NCCOc1ncccc1/C=C1\c2ccccc2-c2ccc(F)cc21,6.8% (active)
3,CNCCNc1nc2ccccc2c2c(=O)c3cc(OC)ccc3sc12,2.47% (active)
4,CC(C)c1ccc(S(=O)(=O)NC(=O)NC2CCCC2)cc1,98%
5,COc1cc(/C=C2\CN(C)C/C(=C\c3cc(CN4CCCC4)c(O)c(OC)c3)C2=O)cc(CN2CCCC2)c1O,34.1%
6,Nc1ccccc1-c1ccc(-c2ccc(Cl)cc2)c2c1[nH]c1ccccc12,37.4%
7,O=C(Cn1cc(COc2ncnc3c2cnn3-c2ccccc2)nn1)Nc1ccccn1,96.7%
8,NCCOc1ccccc1/C=C1\c2ccccc2-c2ccc([N+](=O)[O-])cc21,0.81% (active)
9,COc1cc(/C(C#N)=C/c2nc3c(N4CCOCC4)nc(Cl)nc3n2C)cc(OC)c1OC,14.4%
10,Cc1ccc2cccc(Oc3ccc(Nc4ncnc5onc(-c6ccccc6)c45)cc3)c2n1,80.7%
11,COC(=O)/C(CCC=C(C)C)=C1\[C@@H](OC(C)=O)C[C@@]2(C)[C@H]1C[C@@H](O)[C@H]1[C@@]3(C)CC[C@H](NCc4ccccc4)[C@@H](C)[C@@H]3CC[C@@]12C,50.9%
12,COc1cc(/C=C/C(=O)c2ccc(Cl)cc2)cc(CN2CCCCC2)c1O,58.8%
13,O=C(/C=C/c1ccc(Cl)cc1)c1ccc(Nc2nc(NCCO)nc(Nc3ccc(Cl)cc3)n2)cc1,47.2%
14,CN1CCN(Cc2ccc(NC(=O)c3[nH]ncc3Nc3cc(OC4CCCC4)ncn3)cc2)CC1,5.67% (active)
15,Cn1c(/C=C(\C#N)c2ccccc2)nc2c(N3CCOCC3)nc(Cl)nc21,2.94% (active)
16,CCN1C(=O)N(CC)C2Nn3c(s/c(=C\c4ccccc4F)c3=O)=NC21 (centres undefined),34.1%
17,Cc1ccccc1CNC(=O)C1CN(c2ccc(Cl)cc2)N(c2ccc(Cl)cc2)C1=O (centres undefined),84.3%
18,CCCCC1CCc2cccc3c(SCC(=O)N(C)c4ccc(Cl)cc4)cc[n+]1c23 (centres undefined),108%
19,Clc1ccc(Oc2ccc(Nc3ncnc4onc(-c5ccccc5)c34)cc2)c(Cl)c1,98.1%
20,O=C(O)c1cn(C2CC2)c2cc(N3CCN(C(=O)C[n+]4ccccc4)CC3)c(F)cc2c1=O,97.4%

row,Structure (SMILES),growth
1,O=C(CSc1nc2ccccc2c(=O)n1-c1ccccc1)Nc1ccc(C(=O)/C=C/c2ccc(Cl)cc2)cc1,99.7%
2,Cc1nc(Nc2cn[nH]c2C(=O)Nc2ccc(CN3CCN(C)CC3)cc2)c2ccsc2n1,40.5%
3,CN1C(=O)N(C)C2Nn3c(s/c(=C4\C(=O)N(CCc5ccccc5)c5ccccc54)c3=O)=NC21 (centres undefined),53.1%
4,O=C(/C=C/c1ccc(C(F)(F)F)cc1)c1ccc(Nc2nc(NCCO)nc(N3CCOCC3)n2)cc1,10.3%
5,COc1cc(/C=C/C(=O)c2ccc(Nc3nc(NCCO)nc(N4CCOCC4)n3)cc2)cc(OC)c1OC,3.64% (active)
6,COc1cc(/C=C2\CN(S(=O)(=O)c3ccccc3)C/C(=C\c3cc(CN4CCCC4)c(O)c(OC)c3)C2=O)cc(CN2CCCC2)c1O,7.45% (active)
7,O=c1c2cc(F)ccc2sc2c(Nc3ccncc3)nc3ccccc3c12,-27.4% (active)
8,O=c1c2cc(F)ccc2sc2c(NCCN3CCCC3)nc3ccccc3c12,33.5%
9,CNC(=O)c1cc(Oc2ccc(CC(=O)Nc3cc(C(C)(C)C)cn3C)cc2)ccn1,74%
10,COc1cc2nc(NC3CCCC3)nc(NC3CCN(C(C)C)CC3)c2cc1OC,66.4%
11,O=C(NCc1ccco1)C1CN(c2ccc(Cl)cc2)N(c2ccc(Cl)cc2)C1=O (centres undefined),32.3%
12,COc1cccc2cc(N(C)c3nc(C)nc4ccsc34)ccc12,4.65% (active)
13,CN1C(=O)N(C)C2(c3ccccc3)OC(=S)NC12c1ccccc1 (centres undefined),114%
14,Nc1nc(-c2cnccn2)nn1-c1nc2ccccc2s1,97.4%
15,COc1ccc(N)c(-c2cc3c(c4c2[nH]c2ccc(OC)cc24)CCCC3)c1,55.4%
16,COc1cccc(/C(C#N)=C/c2nc3c(N4CCOCC4)nc(Cl)nc3n2C)c1,2.67% (active)
17,O=c1c(-c2nc3ccccc3[nH]2)cc2ccccc2n1Cc1cn(Cc2ccc(N3CCOCC3)cc2)nn1,110%
18,Cn1c2c(c(=O)[nH]c1=O)NC1=C(C(=O)c3ccccc31)C1(C=C(O)c3ccccc31)N2 (centres undefined),107%
19,COC(=O)/C(CCC=C(C)C)=C1\[C@@H](OC(C)=O)C[C@@]2(C)[C@H]1C[C@@H](O)[C@H]1[C@@]3(C)CC[C@H](NCCCNCCCCNCCCN)[C@@H](C)[C@@H]3CC[C@@]12C,70.6%
